Experimental data reported in PubChem BioAssay AID1240 (Sanford-Burnham Center for Chemical Genomics, 2008).
Screen size: about 50,000 compounds; about 800 (1.6%) showed an effect of 50% or more. This excerpt belongs to a sample that is enriched for strong results.

Biological target: Bcl-2-like protein 10 (Homo sapiens) (UniProt Q9HD36)
Experiment: TR3 peptide-Bcl-B binding displacers, biochemical primary FP assay, phenotype converters (AID 1240);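 further: 0% = Bcl-B with tracer peptide and DMSO and 100% = tracer peptide lacking Bcl-B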
Conditions: GST-Bcl-B / FITC-TR3 peptide fluorescence polarization; stronger effect = higher value; compound at 3.75 mg/L

Bcl-2-like protein 10 (Homo sapiens), sequence (Q9HD36 whole entry, looked up): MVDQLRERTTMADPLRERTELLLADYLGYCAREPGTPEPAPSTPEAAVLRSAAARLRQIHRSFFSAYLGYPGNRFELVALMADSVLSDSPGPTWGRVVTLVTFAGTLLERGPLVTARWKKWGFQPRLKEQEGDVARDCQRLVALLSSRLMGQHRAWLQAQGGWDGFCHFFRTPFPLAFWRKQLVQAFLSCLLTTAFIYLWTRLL

Compound | displacement
COc1cc(/C=C2/C(=O)NC(=O)N(c3ccc(C)cc3)C2=O)ccc1OCCOc1ccc([N+](=O)[O-])cc1 | 10.8%
Cc1cc(C)n(C2CC(=O)N(c3ccccc3)C2=O)n1 (configuration not stated) | 0.8%
O=C1CS/C(=N/N=C/c2ccc(-c3ccc(Cl)cc3)o2)N1 | -6.7%
COc1ccccc1NC(=O)c1c(NC(=O)Cc2ccccc2)sc2c1CCCCC2 | 9.3%
O=C(CSc1nc2sc3c(c2c(=O)[nH]1)CCCC3)NCc1ccccc1 | -18.5%
N#C/C(=C\c1ccc(C(=O)O)cc1)C(=O)NCC1CCCO1 (configuration not stated) | 0%
CCOC(=O)/C(C#N)=C\c1ccc(F)cc1 | 2.3%
CCOc1cc(/C=C2/SC(=S)NC2=O)ccc1OC | 119%
Cc1ccc(N2NC(=O)/C(=C/C=C/c3ccccc3)C2=O)cc1C | 8.4%
Cc1ccc(-c2nc(N/N=C/c3cccc(F)c3)c3ccccc3n2)cc1 | 5%
CCSc1nnc2c(n1)OC(c1ccc(C(=O)O)cc1)Nc1ccccc1-2 (configuration not stated) | 9.9%
CCc1cc2c(C)cc(=O)oc2cc1OC(C)=O | 10.1%
Cc1ccc(/C=C(\C#N)c2nc(-c3ccc([N+](=O)[O-])cc3)cs2)o1 | 3.5%
O=C1C2CCCCC2C(=O)N1CC(=O)N1c2ccccc2Sc2ccc(C(F)(F)F)cc21 (configuration not stated) | -14.3%
Cc1cc(-c2ccccc2)sc1/C(O)=C/c1nc2ccccc2[nH]c1=O | 112%
COc1cc(OC)c(/C=C2/SC(NC(C)=O)=NC2=O)cc1Br | 138%
O=C1c2ccccc2-c2c(NC3CCCCC3)c(=O)[nH]c3cccc1c23 | 150%
O=C(Nc1c(C(=O)N2CCN(Cc3ccccc3)CC2)cnn1-c1ccccc1)c1cccc(F)c1 | 3%
O=C1S/C(=C/c2ccc(-c3cccc([N+](=O)[O-])c3)o2)C(=O)N1c1ccccc1 | 111%
CCCOc1cccc(NC(=O)c2c(-c3ccccc3)noc2C)c1 | -5.5%
COc1cc(/C=C(\C#N)c2nc3ccc(C)cc3[nH]2)cc(OC)c1O | -65.6%
COc1cc(/C=C2/C(=O)NC(=O)N(c3cccc(C)c3)C2=O)ccc1OCC(=O)O | -14.8%
O=C1CC(N2CCN(Cc3ccccc3)CC2)C(=O)N1c1ccc(Cl)c(Cl)c1 (configuration not stated) | 1.7%

Compound | displacement
CC(=O)N1CCN(c2ccc(C(=O)c3ccccc3)cc2F)CC1 | 0.4%
O=c1oc2ccccc2cc1-c1nn(-c2ccccc2)cc1/C=N/O | 53%
Cc1ccc(N2C(=O)NC(=O)/C(=C/c3ccc(-c4ccc(F)cc4)o3)C2=O)cc1 | 40.5%
N#C/C(=C\c1cn(CC(=O)Nc2ccccc2)c2ccccc12)C(=O)Nc1ccccc1 | -36.7%
O=C(Nc1ccc2oc(-c3ccncc3)nc2c1)c1cccnc1 | 61.6%
COc1cccc(CN2CCN(C(=O)c3cccc(Cl)c3)CC2)c1 | 3.6%
Cc1ccc(C(=O)Nc2cc(-c3cccc(C)c3)[nH]n2)cc1 | 6.2%
O=C1NC(=O)N(c2ccccc2)C(=O)/C1=C\c1ccc(-c2cccc([N+](=O)[O-])c2)o1 | 39.3%
COc1ccc(C(=O)N2CCCc3ccccc32)cc1OC | -3.3%
C=CCc1ccccc1OCCn1cc(/C=C2/SC(=S)NC2=O)c2ccccc21 | 5.8%
O=C(N=Nc1c(O)[nH]c2ccc([N+](=O)[O-])cc12)c1cccc(Br)c1 | 3.3%
COC(=O)c1cc(C(=O)Nc2ncccc2C)cc([N+](=O)[O-])c1 | 55.2%
O=C(O)c1cccc(NC2=C(Cl)C(=O)N(c3ccc(Cl)cc3)C2=O)c1 | 32%
COc1ccc(OC)c(/C=C(/C#N)C(=O)Nc2cccc(Br)c2)c1 | 100%
Cc1ccc(-n2cc(C=C3C(=O)NC(=O)NC3=O)cn2)cc1C | 110%
COc1cccc(/C=N/Nc2nc(-c3ccc(C)cc3)nc3ccccc23)c1O | 3.4%
CCOC(=O)C1=C(O)/C(=C/c2ccc(F)cc2)SC1=Nc1ccc([N+](=O)[O-])cc1 | 59.1%
CC1CCc2c(nc3ccccc3c2C(=O)O)C1 (configuration not stated) | -14.7%
COc1ccc(-n2c(SCC(=O)Nc3ccc(C)cc3)nc(O)c(Cc3ccccc3)c2=O)cc1 | 22.8%
COc1ccc(NC(=O)CCN2C(=O)/C(=C\c3cccc(OC)c3)SC2=S)cc1 | -5.5%
CCC1=NN2C(=N)/C(=C/c3ccc4c(c3)OCO4)C(=O)N=C2S1 | 3%
O=C1C(=Cc2ccccc2)C(=O)c2ccccc21 | 17.6%
O=C1/C(=C\Nc2ccccc2O)CCc2ccccc21 | 3.8%

Compound | displacement
COC(=O)c1ccc(C(=O)OC)c(NC(=O)COc2ccc(Cl)cc2C)c1 | 5.4%
COc1ccc(C(=O)Nc2ccc(O)c(-c3nc4cc(Cl)ccc4o3)c2)cc1 | 40.1%
C=CCN1C(=O)C(Cc2ccccc2)S/C1=N/N=C/c1ccccc1 (configuration not stated) | 3%
O=C(CSc1n[nH]c(=O)[nH]c1=O)c1ccc(Cl)cc1 | -6.1%
CCc1ccc(NC(=O)C(=O)NCc2ccccc2OC)cc1 | 6.8%
Cc1cc(OCC(O)CNC(C)C)cc(C)c1Cl (configuration not stated) | 3.1%
CC(=O)NC1=NC(=O)/C(=C\c2ccc(N(C)C)c(Br)c2)S1 | -39.2%
COc1sc(SC)cc1/C=N/NC(=O)C(NC(=O)c1ccccc1)c1n[nH]c(=O)c2ccccc12 (configuration not stated) | -7.7%
CCOc1ccc(C(=O)Nc2ccc(O)c(-c3nc4ccccc4s3)c2)cc1Cl | 6.3%
COC(=O)c1cc(C(=O)Nc2ccccn2)cc([N+](=O)[O-])c1 | -1.3%
C=CCN1C(=O)/C(=C\c2ccc(O)cc2)C(=O)NC1=S | -14.8%
O=[N+]([O-])c1cccc(Cl)c1N1CCOCC1 | 3.9%
CCCC(=O)Nc1ccc2c(c1)Cc1ccccc1-2 | -1.1%
CC(=O)C1=C(O)C(=O)N(c2nc3ccccc3s2)C1c1ccccc1F (configuration not stated) | -8.5%
Cc1ccc2[nH]c(O)c(N=NC(=O)c3cc4ccccc4nc3C)c2c1 | 5.5%
Cc1ccccc1-n1c(C)cc(/C=N/NC(=O)CN2CCOCC2)c1C | -22.2%
Cc1ccc(-c2ccccc2)n1-c1ccc(Cl)c(C(=O)O)c1 | -41.6%
N#C/C(=C\c1cccs1)c1nc2ccccc2s1 | -12.5%
CCN1C(=O)/C(=C\c2cn(CCOc3ccccc3C)c3ccccc23)SC1=S | 127%
NNC(=O)COc1ccccc1OCCOCCOc1ccccc1OCC(=O)NN | -10.4%
C=CCN1C(=O)/C(=C\c2ccc(-c3ccc([N+](=O)[O-])cc3)o2)C(=O)NC1=S | 12.1%
